Bioassay records from PubChem.
HEK293 tox: cytotoxic in the GLP-1 receptor inverse agonist counter-screen | HEK293 cAMP-luciferase reporter cells, luminescence, 24 h | Potency, µM (doses to about 38.3 µM), most hits filed as inhibitors | actives 0.13% (n = 410,000);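 note: loss of luciferase light is scored as toxicity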
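Seeding density was 200 cells/uL; after overnight-length (12 h) culture, 23 nL compounds went on for 24 h at 37 °C. Readout used a luciferase detection reagent, luminescence taken after 12 min at room temperature.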
GLP1R inv ag: GLP-1 receptor (human) inverse agonism; Potency, µM (highest dose often 38.3 µM), most hits filed as inhibitors; actives 1.6% (n = 410,000); HEK293 GLP-1R CRE-luciferase, luminescence, 24 h; GLP-1R form is constitutively active; note: nearly all actives have a fitted effect of over 55% in size
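HEK293 cells stably co-expressing a cAMP-responsive luciferase reporter and constitutively active GLP-1R were seeded, incubated 12 h, then exposed to compounds for 24 h at 37 C. Luminescence was read 12 min after detection reagent; inverse agonists lower signal.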
TrxR1 substrate: is turned over as a substrate by rat TrxR1; actives 0.01% (n = 390,000); purified TrxR1 substrate turnover, NADPH consumption readout; O89049; AID 588456; Potency, µM (titrated, usually from 114 µM); note: nearly all actives have a fitted effect of over 50% in size
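Rat TrxR1, dispensed at 90 nM, was prereduced with 400 uM NADPH (final) for 5 min at ~22 deg C, then incubated with compound 15 min before 400 uM selenite. A first-read NADPH fluorescence drop versus no-compound background flagged substrates.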
rTrxR1 inhibitor: rat TrxR1 inhibition. O89049. recombinant rTrxR1, NADPH fluorescence consumption, selenite substrate. Potency, µM (highest dose often 114 µM), actives largely listed as inhibitors. actives 1% (n = 390,000); note: nearly all actives have a fitted effect of over 65% in size
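Rat TrxR1 (90 nM in the dispensed reagent) was pre-reduced with 400 uM NADPH for 5 min at room temperature, then incubated with compound for 15 min. After 400 uM selenite was added, NADPH fluorescence (Ex 340/Em 450 nm) was followed for 8 min.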
GLP-1R agonist: activates the human GLP-1 receptor; P43220; Potency, µM (top dose mostly 45.6 µM), usual class: activators; actives 0.007% (n = 380,000); HEK293 GLP-1R CRE-luciferase, luminescence, 4-6 h; cells express a hypersensitive GLP-1R form; AID 624172
mIDH1 inhibitor: human IDH1 R132H inhibition | Potency, µM (top dose mostly 76.6 µM), usual class: inhibitors | O75874 | IDH1-R132H enzyme, NADPH consumption, diaphorase/resazurin fluorescence | actives 0.093% (n = 390,000); note: nearly all actives have a fitted effect of over 65% in size
Target sequence (O75874 whole entry R132H, stated change not applied): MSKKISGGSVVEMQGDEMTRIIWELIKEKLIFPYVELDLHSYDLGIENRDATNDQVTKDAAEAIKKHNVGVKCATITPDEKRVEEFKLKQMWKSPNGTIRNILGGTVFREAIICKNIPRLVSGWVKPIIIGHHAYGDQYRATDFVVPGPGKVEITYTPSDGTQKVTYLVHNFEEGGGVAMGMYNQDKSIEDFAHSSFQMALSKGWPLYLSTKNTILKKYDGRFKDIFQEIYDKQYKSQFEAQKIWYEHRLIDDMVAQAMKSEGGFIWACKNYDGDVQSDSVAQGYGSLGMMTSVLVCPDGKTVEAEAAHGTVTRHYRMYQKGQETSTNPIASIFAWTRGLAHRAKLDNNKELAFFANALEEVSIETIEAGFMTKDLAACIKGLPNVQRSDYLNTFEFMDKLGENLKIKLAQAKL
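IDH1-R132H (0.5 ug/mL) preincubated 30 min with compound, then NADPH (0.016 mM) and alpha-KG (2 mM) added; 80 min at RT, pH 7.5. Remaining NADPH coupled via diaphorase/resazurin to fluorescence (540/590 nm); concentration-response curves normalized to no-enzyme control.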
A number is an active result. The list is not random: actives were taken first. Their share in the collection is about 2.7%. Calls come from the whole dose curve; as a rule, active = well fitted curve in the direction sought with a large enough effect; inconclusive = small, poorly fitted or top-dose-only effect, or another doubt; inactive = no such curve, though single readings can be large; an effect the other way counts as inactive or inconclusive.

For O=C(Nc1cccc(Cl)c1)c1ccc(NCCCN2CCOCC2)c([N+](=O)[O-])c1 the results were HEK293 tox inactive, GLP1R inv ag 5.01µM, TrxR1 substrate inactive, rTrxR1 inhibitor inactive, GLP-1R agonist inactive and mIDH1 inhibitor inactive.
Cc1ccc2cc3c(NS(=O)(=O)c4cccc5nonc45)nn(CC(C)C)c3nc2c1 was read as HEK293 tox inactive, GLP1R inv ag 10µM, TrxR1 substrate inactive, rTrxR1 inhibitor inactive, GLP-1R agonist inactive and mIDH1 inhibitor inactive.
For Cc1ccc(CNC(=O)C2CCN(C(=O)c3ccc(-n4ccc5ccccc54)s3)CC2)cc1 the results were HEK293 tox inactive, GLP1R inv ag inactive, TrxR1 substrate inactive, rTrxR1 inhibitor inactive and mIDH1 inhibitor inactive.
`Cn1c(=O)n(Cc2ccccc2)c(=O)c2c1nc1n2CCCN1Cc1ccccc1` gave HEK293 tox inactive, GLP1R inv ag inactive, TrxR1 substrate inactive, rTrxR1 inhibitor inactive, GLP-1R agonist inactive and mIDH1 inhibitor inactive.
Screening CCCCn1cc(S(=O)(=O)c2ccc(C)c(C)c2)c(=O)c2cc(F)c(N(CC)CC)cc21 returned HEK293 tox inactive, GLP1R inv ag inactive, TrxR1 substrate inactive, rTrxR1 inhibitor inactive and mIDH1 inhibitor inactive.
`C=CCNC(=O)c1onc(CSc2ccc(F)c(F)c2)c1C(=O)O` gave HEK293 tox inactive, GLP1R inv ag inconclusive, TrxR1 substrate inactive, rTrxR1 inhibitor inactive, GLP-1R agonist inactive and mIDH1 inhibitor inactive.
CC1(C)COC(c2ccc(F)c([N+](=O)[O-])c2)=N1 was read as HEK293 tox inconclusive, GLP1R inv ag inactive, TrxR1 substrate inactive, rTrxR1 inhibitor 18µM, GLP-1R agonist inactive and mIDH1 inhibitor inactive.
C=CCc1cccc(/C=N/NC(=O)CCCNc2ccc(C)cc2)c1O was read as HEK293 tox inconclusive, GLP1R inv ag 10µM, TrxR1 substrate inactive, rTrxR1 inhibitor inactive, GLP-1R agonist inactive and mIDH1 inhibitor inactive.
`O=C(N/N=C/c1cn(Cc2ccccc2)c2ccccc12)c1ccncc1` gave HEK293 tox inactive, GLP1R inv ag inconclusive, TrxR1 substrate inactive, rTrxR1 inhibitor inactive, GLP-1R agonist inactive and mIDH1 inhibitor inactive.
Screening CCN(CC)S(=O)(=O)c1ccc2c(c1)NC(=O)C1CCCN21 (configuration not stated) returned HEK293 tox inactive, GLP1R inv ag inactive, TrxR1 substrate inactive, rTrxR1 inhibitor inconclusive, GLP-1R agonist inactive and mIDH1 inhibitor inactive.
For CCCCCOC(=O)C1=C(C)Nc2nnnn2C1c1ccccc1Cl (configuration not stated) the results were HEK293 tox inactive, GLP1R inv ag 10µM, TrxR1 substrate inactive, rTrxR1 inhibitor inactive, GLP-1R agonist inactive and mIDH1 inhibitor inactive.
`O=C(Nc1cc(F)ccc1F)C1CCN(c2nc3ccccc3n3cccc23)CC1` gave HEK293 tox inactive, GLP1R inv ag inactive, TrxR1 substrate inactive, rTrxR1 inhibitor inactive and mIDH1 inhibitor inactive.
`Cn1cccc1/C=N\NC(=O)C1COc2ccc(C(C)(C)C)cc2O1` (configuration not stated) gave HEK293 tox inactive, GLP1R inv ag 10µM, TrxR1 substrate inactive, rTrxR1 inhibitor inactive, GLP-1R agonist inactive and mIDH1 inhibitor inactive.
CCCSc1cc(N2CCOCC2)nc(-c2ccccc2Cl)n1 was read as HEK293 tox inactive, GLP1R inv ag 10µM, TrxR1 substrate inactive, rTrxR1 inhibitor inactive, GLP-1R agonist inactive and mIDH1 inhibitor inactive.
Screening C/C(=N\NC(=S)NCCc1ccccc1)c1ccc(C#N)cc1 returned HEK293 tox inactive, GLP1R inv ag inactive, TrxR1 substrate inactive, rTrxR1 inhibitor inactive, GLP-1R agonist inactive and mIDH1 inhibitor inactive.
For Cc1cc(N2CCN(C)CC2)nc2ccc(NC(=S)NCc3cccs3)cc12 the results were HEK293 tox inconclusive, GLP1R inv ag 1µM, TrxR1 substrate inactive, rTrxR1 inhibitor inconclusive, GLP-1R agonist inactive and mIDH1 inhibitor inactive.
Screening CC(C)c1cc2c(c(O)c1O)[C@@]13CCCC(C)(C)C1CC2OC3=O (some centres not stated) returned HEK293 tox inactive, GLP1R inv ag inactive, TrxR1 substrate inactive, rTrxR1 inhibitor 16µM, GLP-1R agonist inactive and mIDH1 inhibitor inactive.
`Cc1ccc(C)c(N2CCN(C(=O)C3CCCN(Cc4nc(-c5cccc(Cl)c5)oc4C)C3)CC2)c1` (configuration not stated) gave HEK293 tox inactive, GLP1R inv ag inactive, TrxR1 substrate inactive, rTrxR1 inhibitor inactive and mIDH1 inhibitor inactive.
